# Screening results: PubChem, National Center for Advancing Translational Sciences (NCATS)
# VP16 counter: VP16 counterscreen qHTS for inhibitors of ROR gamma transcriptional activity; AID 2546, 2010; Drosophila S2 Gal4-VP16 UAS-luciferase, luminescence, 20 h; actives 3.5% (n = 310,000); Potency, µM (titrated, usually from 53.6 µM), actives largely listed as inhibitors;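 also: Gal4-VP16 expression switched on by copper sulfate through the metallothionein promoter; nearly all actives have a fitted effect of over 50% in size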
# SW480 rerep: A quantitative high throughput screen for small molecules that induce DNA re-replication in SW480 colon adenocarcinoma cells. SW480 DNA re-replication, Hoechst DNA content imaging, 48 h. Potency, µM (titrated, usually from 46.1 µM), actives largely listed as activators. actives 1.8% (n = 340,000). AID 624297, 2012; also: nearly all actives have a fitted effect of over 55% in size
#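 Treated cells incubate 48 hr (37 C, 5% CO2), are stained 40 min with Hoechst, and nuclear fluorescence is enumerated; a rise in nuclei with high DNA signal marks re-replication.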
# KB-3-1 cytotox: qHTS assay for MDR1-selective chemotherapeutics: Primary screen using the parental adenocarcinoma cell KB-3-1. actives 1.4% (n = 400,000). Potency, µM (highest dose often 46.1 µM), most hits filed as cytotoxic. KB-3-1 viability, CellTiter-Glo ATP luminescence, 72 h; also: nearly all actives have a fitted effect of over 60% in size
#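 Parental KB-3-1 adenocarcinoma cells in phenol-red-free DMEM with 10% FBS were pin-treated with compounds at several concentrations, incubated 72 h at 37 °C, and viability read by CellTiter-Glo luminescence; concentration-effect curves were fitted after normalization.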
# RORg inh: qHTS for inhibitors of ROR gamma transcriptional activity | Potency, µM (top dose mostly 53.6 µM), most hits filed as inhibitors | actives 5.4% (n = 310,000) | Drosophila S2 Gal4-RORgamma UAS-luciferase reporter, 20 h; also: nearly all actives have a fitted effect of over 60% in size
# Target sequence (P51450 whole entry, looked up, the tested form may be a part): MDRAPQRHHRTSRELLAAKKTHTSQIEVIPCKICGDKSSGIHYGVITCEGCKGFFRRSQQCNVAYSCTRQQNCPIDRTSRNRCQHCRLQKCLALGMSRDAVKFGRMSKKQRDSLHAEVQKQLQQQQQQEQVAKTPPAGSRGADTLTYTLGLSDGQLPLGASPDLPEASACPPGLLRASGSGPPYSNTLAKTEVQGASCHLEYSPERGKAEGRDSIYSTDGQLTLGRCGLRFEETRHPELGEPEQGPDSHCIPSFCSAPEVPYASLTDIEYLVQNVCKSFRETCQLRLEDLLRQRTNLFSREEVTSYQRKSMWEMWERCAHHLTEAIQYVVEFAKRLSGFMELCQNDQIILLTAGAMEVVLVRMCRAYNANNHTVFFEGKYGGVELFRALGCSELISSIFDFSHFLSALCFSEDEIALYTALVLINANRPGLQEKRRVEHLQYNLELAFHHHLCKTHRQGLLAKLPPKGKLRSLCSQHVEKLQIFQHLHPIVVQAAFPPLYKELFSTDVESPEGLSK
#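 In this cell-based reporter format, copper sulfate (700 uM final) drives Gal4–ROR gamma fusion expression from a metallothionein promoter in Drosophila Schneider cells; compounds preincubated 1 hr, reporter read after 20 hr at ambient temperature.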
# KB-V1 MDR tox: qHTS assay for MDR1-selective chemotherapeutics: Primary screen using the drug-selected MDR subline cells KB-V1. KB-V1 MDR cells viability, CellTiter-Glo, 72 h. Potency, µM (doses to about 46.1 µM), actives largely listed as cytotoxic. actives 3.4% (n = 400,000); also: nearly all actives have a fitted effect of over 60% in size
#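 Drug-selected KB-V1 cells, grown in DMEM lacking phenol red with 10% FBS, receive compound titrations; after three days at 37 degrees C, surviving cell ATP is quantified by CellTiter-Glo luminescence and responses normalized and curve-fitted.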
# MCF10A rereplic: A quantitative high throughput screen for small molecules that induce DNA re-replication in MCF 10a normal breast cells | Potency, µM (series often up to 46.1 µM), most hits filed as activators | MCF 10A DNA re-replication, Hoechst nuclear intensity, 48 h | actives 2.9% (n = 350,000); also: nearly all actives have a fitted effect of over 50% in size
# Numbers stand for hits; i = inactive; ? = inconclusive; nt = not tested or not shown; [ ] = remark or other dose. Most compounds without a hit are left out; they make up all but 10% or so of the library. Calls follow the shape of the dose curve; as a rule, active = well fitted curve in the direction sought with a large enough effect; inconclusive = small, poorly fitted or top-dose-only effect, or another doubt; inactive = no such curve, though single readings can be large; an effect the other way counts as inactive or inconclusive.
SMILES,VP16 counter,SW480 rerep,KB-3-1 cytotox,RORg inh,KB-V1 MDR tox,MCF10A rereplic
CC(C)COc1cccc(C(=O)Nc2cc(S(=O)(=O)N3CCOCC3)ccc2N2CCCC2)c1,nt,i,i,nt,18.4µM,i
O=C(CCN1CCOCC1)N/N=C/c1cc([N+](=O)[O-])ccc1OC(F)F,i,?,i,i,i,i
COc1ccc(-c2nnc3n2N=C(c2c(OC)cccc2OC)CS3)c(OC)c1,i,nt,nt,i,nt,nt
Cc1ccc(Nc2nc(-c3ccc(O)c(O)c3)cs2)nc1,6.3µM,?,?,13µM,i,?
Nc1nc(-c2ccc(-n3nncc3-c3ccco3)cc2)cs1,i,i,i,i,i,23.1µM
N/C(=N\OC(=O)c1ccccc1Cl)c1ccc(Cl)cc1,i,i,i,?,i,i
O=C(Nc1ccccc1N1CCCCC1)c1cc(S(=O)(=O)N2CCOCC2)ccc1F,nt,i,?,nt,?,11.6µM
CCN(CC)c1cc2c(cc1F)c(=O)c(S(=O)(=O)c1ccccc1)cn2Cc1ccccc1,nt,nt,i,nt,?,nt
CC(=O)c1cccc(NC(=O)CSCc2ccc(Br)cc2)c1,i,i,i,i,18.4µM,i
CCOC(=O)c1cnc2c(OC)cccc2c1Nc1ccc2c(c1)OCCO2,17.8µM,?,?,15.8µM,13µM,?
Cc1ccc(NC(=S)NNc2ncc(C(F)(F)F)cc2Cl)cc1,11.2µM,i,?,12.6µM,i,i
O=C(Nc1ccccc1N1CCOCC1)C1CCN(S(=O)(=O)c2ccccc2F)CC1,i,i,i,i,8.2µM,i
CC(C)(C)c1ccc(C(=O)C2CCCN(C(=O)c3ccccn3)C2)cc1 (stereo unspecified),14.1µM,?,?,i,i,i
CC(=O)c1c(C)[nH]c(C(=O)Nc2cc(C)cc(C)c2)c1C,i,i,i,?,?,?
COc1cccc(-c2csc(N3CCN(C(=S)Nc4ccccc4OC)CC3)n2)c1,?,i,i,7.94µM,?,8.2µM
COc1ccc(/C=N/Nc2ccc(C(=O)O)cc2)cc1OC,0.447µM,i,i,1.58µM,i,i
CN(c1ccc(C(=O)N2CCOCC2)cc1)S(=O)(=O)c1ccc(Cl)cc1,i,i,nt,i,nt,i
N#Cc1ccc(C(=O)Nc2ccccc2-c2nc3ccccc3s2)c(F)c1,nt,nt,i,nt,i,nt
Fc1ccccc1N1CCN(c2c3c(nc4nncn24)CCC3)CC1,nt,nt,i,nt,?,nt
CCCCS(=O)CC(O)COc1ccc(C(C)(C)C)cc1 (stereo unspecified),i,i,i,i,21µM,?
Cc1[nH]n(-c2ccccc2)c(=O)c1/C=N/Nc1nncc(-c2ccccc2)n1,0.0022µM,i,7.3µM,0.05µM,?,i
CC1=NN(C(N)=S)C(=O)C1N=Nc1ccccc1 (stereo unspecified),0.89µM,i,i,0.2µM,i,i
CCCCN1CCC[C@H]1CNC(=O)c1cc(C#N)c2ccccc2c1OC,i,nt,nt,i,nt,nt
Cc1ccc2nc(Cl)c3cc(C(=O)NC4CCCCC4)sc3c2c1,nt,nt,i,nt,?,nt
COc1ccc(CNC(=O)C(c2ccc(C)o2)N(Cc2cccs2)C(=O)Cc2cccs2)cc1 (stereo unspecified),?,i,?,i,14.6µM,?
CC(=O)O[C@]1(C(C)=O)CC[C@@H]2[C@@H]3C=C(Cl)C4=CC(=O)[C@H]5C[C@@H]5[C@]4(C)[C@H]3CC[C@]21C,i,nt,nt,i,nt,nt
COc1ccc(Cl)cc1NC(=O)CN1C(=O)COc2ccc(S(=O)(=O)NC3CCCC3)cc21,nt,nt,i,nt,i,nt
Cc1cc(C)nc(N/N=C/c2cn[nH]c2-c2ccc(F)cc2)n1,i,i,i,?,i,i
